Results: PubChem BioAssay (EPA / NIEHS)
Activity calls are given as the source filed them. Rule for the calls: active = hit-call score of the fitted dose curve at least 0.9, where 1 is the maximum; inactive = score below 0.9.

Tests used:
Conditions in all cases: mRNA level, 48 h; actives raise or lower the signal
[1] = read-out: Cytochrome P450 3A4 (Homo sapiens) (UniProt P08684); test: LTEA_HepaRG_CYP3A4: Life Technologies and Expression Analysis (LTEA) Assay for CYP3A4 using HepaRG (AID 2283487)
In short: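 Differentiated HepaRG cells, plated 48 h, then dosed 48 h in serum-free induction medium with 0.5% DMSO, 8 half-log concentrations up to 100 uM, duplicate. CYP3A4 mRNA by qRT-PCR, normalized to ACTB/GAPDH/POLR2A; bidirectional fit versus DMSO.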

[2] = read-out: DNA damage-inducible transcript 3 (DDIT3), DDIT3 (gene 1649); test: LTEA_HepaRG_DDIT3: Life Technologies and Expression Analysis (LTEA) Assay for DNA damage-inducible transcript 3 (DDIT3) using HepaRG (AID 2283488)
In short: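 qRT-PCR readout (Fluidigm TaqMan), housekeeping-normalized to ACTB, GAPDH, POLR2A. HepaRG cells, 48 h exposure, 8-point half-log series from 100 uM in 0.5% DMSO, duplicates. Gain or loss of signal fitted against DMSO baseline.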

[3] = read-out: Pro-epidermal growth factor (Homo sapiens) (UniProt P01133); test: LTEA_HepaRG_EGF: Life Technologies and Expression Analysis (LTEA) Assay for Epidermal growth factor (EGF) using HepaRG (AID 2283489)
In short: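 EGF expression changes in human HepaRG cells are scored by bidirectional fitting relative to 0.5% DMSO controls. Chemicals are tested at eight half-log concentrations up to 100 uM for 48 h in serum-free induction medium.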

[4] = read-out: Ezrin (EZR), EZR (gene 7430); test: LTEA_HepaRG_EZR: Life Technologies and Expression Analysis (LTEA) Assay for Ezrin (EZR) using HepaRG (AID 2283491)
In short: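 EZR transcript levels came from Fluidigm qRT-PCR and were normalized to three housekeeping genes after 48 h chemical exposure of HepaRG cells. Dosing used an 8-point half-log series with a 100 uM top concentration in 0.5% DMSO, tested in duplicate; both directions were fitted versus vehicle.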

[5] = read-out: Cytochrome P450 3A7 (Homo sapiens) (UniProt P24462); test: LTEA_HepaRG_CYP3A7: Life Technologies and Expression Analysis (LTEA) Assay for CYP3A7 using HepaRG (AID 2283492)
In short: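 Cells were thawed, plated, cultured 48 h, then treated for a further 48 h with chemicals (eight-point half-log series from 100 uM, 0.5% DMSO). RNA was isolated and CYP3A7 expression quantified by qRT-PCR normalised to ACTB, GAPDH and POLR2A.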

[6] = read-out: CYP3A5 (gene 1577); test: LTEA_HepaRG_CYP3A5: Life Technologies and Expression Analysis (LTEA) Assay for CYP3A5 using HepaRG (AID 2283493)
In short: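 qRT-PCR read-out: CYP3A5 transcript in HepaRG lysates, housekeeping-normalized (ACTB/GAPDH/POLR2A), fitted bidirectionally against 0.5% DMSO baseline. Exposure 48 h, eight half-log concentrations up to 100 uM, duplicates.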

[7] = read-out: Fatty Acid-Binding Protein 1 (FABP1), FABP1 (gene 2168); test: LTEA_HepaRG_FABP1: Life Technologies and Expression Analysis (LTEA) Assay for Fatty Acid-Binding Protein 1 (FABP1) using HepaRG (AID 2283494)
In short: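 FABP1 expression by TaqMan qRT-PCR, normalised to three housekeeping genes, in HepaRG cells after 48 h chemical treatment. Eight-point half-log series topping at 100 uM in 0.5% DMSO, duplicates; gain or loss fitted relative to vehicle.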

[8] = read-out: Cytochrome P450 4A22 (Homo sapiens) (UniProt Q5TCH4); test: LTEA_HepaRG_CYP4A22: Life Technologies and Expression Analysis (LTEA) Assay for Cytochrome P450 4A22 (CYP4A22) using HepaRG (AID 2283495)
In short: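 Cryopreserved HepaRG cells, plated and cultured 48 h, then switched to serum-free induction medium and treated 48 h (duplicates, up to 100 uM, half-log steps, 0.5% DMSO). Expression change of CYP4A22 was fitted bidirectionally against vehicle.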

[9] = read-out: Cytochrome P450 7A1 (Homo sapiens) (UniProt P22680); test: LTEA_HepaRG_CYP7A1: Life Technologies and Expression Analysis (LTEA) Assay for Cytochrome P450 7A1 (CYP7A1) using HepaRG (AID 2283496)
In short: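 Using 0.5% DMSO as vehicle and baseline, chemicals were tested in duplicate over an 8-point range from 100 uM on HepaRG cells for 48 h; qRT-PCR signals were normalised to ACTB, GAPDH and POLR2A.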

[10] = read-out: Glutathione S-Transferase (GSTA2), GSTA2 (gene 2939); test: LTEA_HepaRG_GSTA2: Life Technologies and Expression Analysis (LTEA) Assay for Glutathione S-Transferase (GSTA2) using HepaRG (AID 2283497)
In short: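 GSTA2 transcript levels came from Fluidigm TaqMan qRT-PCR normalized to three housekeeping genes, fitted in both directions against DMSO. HepaRG cultures received chemicals for 48 h in serum-free induction medium (0.5% DMSO), 8 half-log concentrations up to 100 uM, duplicate.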

[11] = read-out: Glutamate-cysteine ligase catalytic (GCLC), GCLC (gene 2729); test: LTEA_HepaRG_GCLC: Life Technologies and Expression Analysis (LTEA) Assay for Glutamate-cysteine ligase catalytic (GCLC) using HepaRG (AID 2283498)
In short: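 Expression by TaqMan qRT-PCR, normalized to three housekeeping genes (ACTB, GAPDH, POLR2A), with up- or down-regulation fitted against DMSO. HepaRG cells dosed in duplicate for 48 h with 8 half-log concentrations up to 100 uM, vehicle 0.5% DMSO.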

[12] = read-out: Glutamate-cysteine ligase regulatory (GCLM), GCLM (gene 2730); test: LTEA_HepaRG_GCLM: Life Technologies and Expression Analysis (LTEA) Assay for Glutamate-cysteine ligase regulatory (GCLM) using HepaRG (AID 2283500)
In short: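 HepaRG, 48 h dosing, 100 uM top, half-log x8, 0.5% DMSO vehicle. Readout: GCLM mRNA by TaqMan qRT-PCR, housekeeping-normalized (ACTB/GAPDH/POLR2A). Curves fit bidirectionally vs DMSO baseline.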

[13] = read-out: Glutathione S-transferase M3 (GSTM3), GSTM3 (gene 2947); test: LTEA_HepaRG_GSTM3: Life Technologies and Expression Analysis (LTEA) Assay for Glutathione S-transferase M3 (GSTM3) using HepaRG (AID 2283501)
In short: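 Changes in GSTM3 expression, an oxidative-stress marker, were scored by bidirectional curve fitting against 0.5% DMSO vehicle. Human HepaRG cultures received chemicals for 48 h in duplicate, highest concentration 100 uM with half-log dilutions.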

[14] = read-out: Heat shock 70 kDa protein 1 (HSPA1A), gene 3303; test: LTEA_HepaRG_HSPA1A: Life Technologies and Expression Analysis (LTEA) Assay for Heat shock 70 kDa protein 1 (HSPA1A) using HepaRG (AID 2283502)
In short: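 HepaRG, 48 h exposure, 8-pt half-log CRC from 100 uM in 0.5% DMSO, duplicates. Readout: TaqMan qRT-PCR of HSPA1A mRNA, housekeeping-normalized (ACTB/GAPDH/POLR2A). Bidirectional fit vs 0.5% DMSO baseline.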

[15] = read-out: Hypoxia-inducible factor 1-alpha (Homo sapiens) (UniProt Q16665); test: LTEA_HepaRG_HIF1A: Life Technologies and Expression Analysis (LTEA) Assay for Hypoxia-inducible factor 1 (HIF1A) Trancription factor using HepaRG (AID 2283503)
In short: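 Gain- or loss-of-signal HIF1A mRNA changes are fitted against a DMSO baseline. HepaRG cultures receive eight concentrations, highest 100 uM, for 48 h in serum-free induction medium with 0.5% DMSO.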

[16] = read-out: 3-Hydroxy-3-Methylglutaryl-CoA Synthase 2 (HMGCS2), HMGCS2 (gene 3158); test: LTEA_HepaRG_HMGCS2: Life Technologies and Expression Analysis (LTEA) Assay for 3-Hydroxy-3-Methylglutaryl-CoA Synthase 2 (HMGCS2) using HepaRG (AID 2283504)
In short: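 Expression of HMGCS2 in human HepaRG liver cells is measured by qRT-PCR 48 h after dosing (highest 100 uM, half-log series, 0.5% DMSO). Values come from bidirectional concentration-response fitting with DMSO as baseline.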

[17] = read-out: HGF (gene 3082); test: LTEA_HepaRG_HGF: Life Technologies and Expression Analysis (LTEA) Assay for Hepatocyte Growth Facto (HGF) using HepaRG (AID 2283505)
In short: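 Gain or loss of HGF mRNA in human HepaRG liver cells after 48 h chemical exposure; eight concentrations up to 100 uM with 0.5% DMSO vehicle, quantified by TaqMan qRT-PCR.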

[18] = read-out: Insulin Like Growth Factor 1 (IGF1), IGF1 (gene 3479); test: LTEA_HepaRG_IGF1: Life Technologies and Expression Analysis (LTEA) Assay for Insulin Like Growth Factor 1 (IGF1) using HepaRG (AID 2283506)
In short: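 qRT-PCR readout of IGF1 mRNA, normalized to three housekeeping genes, after 48 h chemical exposure of HepaRG cells. Concentrations: 8-point half-log series, top 100 uM, 0.5% DMSO vehicle. Gain or loss fitted against DMSO baseline.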

[19] = read-out: Early growth response protein 1 (EGR1) transcription factor, EGR1 (gene 1958); test: LTEA_HepaRG_EGR1: Life Technologies and Expression Analysis (LTEA) Assay for Early growth response protein 1 (EGR1) transcription factor using HepaRG (AID 2283490)
In short: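 EGR1 transcript levels quantified by qRT-PCR (Fluidigm arrays) against three housekeeping genes after 48 h chemical exposure of HepaRG cells. Eight-point half-log series topping at 100 uM, 0.5% DMSO vehicle, analyzed for gain or loss.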

[20] = read-out: growth arrest and DNA damage 45 (GADD45G), GADD45G (gene 10912); test: LTEA_HepaRG_GADD45G: Life Technologies and Expression Analysis (LTEA) Assay for growth arrest and DNA damage 45 (GADD45G) using HepaRG (AID 2283499)
In short: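 Human hepatic HepaRG line treated 48 h with chemicals (eight concentrations, half-log steps from 100 uM); transcript induction or repression of GADD45G scored by qRT-PCR versus DMSO vehicle.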

Measured: AC50

Sequence of Cytochrome P450 3A7 (Homo sapiens) (P24462 whole entry, looked up): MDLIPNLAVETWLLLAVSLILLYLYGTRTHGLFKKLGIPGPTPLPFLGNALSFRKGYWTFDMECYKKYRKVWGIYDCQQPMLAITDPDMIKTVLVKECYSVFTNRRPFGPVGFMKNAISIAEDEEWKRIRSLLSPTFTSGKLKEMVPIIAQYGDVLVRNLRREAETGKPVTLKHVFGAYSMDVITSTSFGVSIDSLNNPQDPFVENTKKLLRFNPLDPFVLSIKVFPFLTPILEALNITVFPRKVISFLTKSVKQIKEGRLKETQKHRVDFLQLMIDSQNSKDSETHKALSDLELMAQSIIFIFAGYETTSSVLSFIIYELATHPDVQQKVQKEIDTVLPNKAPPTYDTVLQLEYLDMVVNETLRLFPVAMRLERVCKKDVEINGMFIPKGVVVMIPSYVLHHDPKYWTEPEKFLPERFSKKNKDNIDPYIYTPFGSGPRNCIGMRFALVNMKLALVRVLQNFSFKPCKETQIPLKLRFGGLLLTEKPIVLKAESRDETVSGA
Sequence of Cytochrome P450 3A4 (Homo sapiens) (P08684 whole entry, looked up): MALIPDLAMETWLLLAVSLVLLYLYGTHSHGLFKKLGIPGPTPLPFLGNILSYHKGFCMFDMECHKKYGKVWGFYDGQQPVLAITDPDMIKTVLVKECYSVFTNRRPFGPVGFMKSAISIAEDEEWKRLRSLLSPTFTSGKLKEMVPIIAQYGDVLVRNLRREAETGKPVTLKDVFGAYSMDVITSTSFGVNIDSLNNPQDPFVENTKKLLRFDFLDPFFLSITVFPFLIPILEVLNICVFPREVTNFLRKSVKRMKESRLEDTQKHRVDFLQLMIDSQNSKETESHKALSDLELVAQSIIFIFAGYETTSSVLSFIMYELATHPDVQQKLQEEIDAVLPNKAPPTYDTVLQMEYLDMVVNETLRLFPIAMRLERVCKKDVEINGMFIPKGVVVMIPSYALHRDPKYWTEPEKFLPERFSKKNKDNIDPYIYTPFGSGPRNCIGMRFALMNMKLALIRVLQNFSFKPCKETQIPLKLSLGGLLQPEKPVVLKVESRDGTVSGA
Sequence of Hypoxia-inducible factor 1-alpha (Homo sapiens) (Q16665 whole entry, looked up): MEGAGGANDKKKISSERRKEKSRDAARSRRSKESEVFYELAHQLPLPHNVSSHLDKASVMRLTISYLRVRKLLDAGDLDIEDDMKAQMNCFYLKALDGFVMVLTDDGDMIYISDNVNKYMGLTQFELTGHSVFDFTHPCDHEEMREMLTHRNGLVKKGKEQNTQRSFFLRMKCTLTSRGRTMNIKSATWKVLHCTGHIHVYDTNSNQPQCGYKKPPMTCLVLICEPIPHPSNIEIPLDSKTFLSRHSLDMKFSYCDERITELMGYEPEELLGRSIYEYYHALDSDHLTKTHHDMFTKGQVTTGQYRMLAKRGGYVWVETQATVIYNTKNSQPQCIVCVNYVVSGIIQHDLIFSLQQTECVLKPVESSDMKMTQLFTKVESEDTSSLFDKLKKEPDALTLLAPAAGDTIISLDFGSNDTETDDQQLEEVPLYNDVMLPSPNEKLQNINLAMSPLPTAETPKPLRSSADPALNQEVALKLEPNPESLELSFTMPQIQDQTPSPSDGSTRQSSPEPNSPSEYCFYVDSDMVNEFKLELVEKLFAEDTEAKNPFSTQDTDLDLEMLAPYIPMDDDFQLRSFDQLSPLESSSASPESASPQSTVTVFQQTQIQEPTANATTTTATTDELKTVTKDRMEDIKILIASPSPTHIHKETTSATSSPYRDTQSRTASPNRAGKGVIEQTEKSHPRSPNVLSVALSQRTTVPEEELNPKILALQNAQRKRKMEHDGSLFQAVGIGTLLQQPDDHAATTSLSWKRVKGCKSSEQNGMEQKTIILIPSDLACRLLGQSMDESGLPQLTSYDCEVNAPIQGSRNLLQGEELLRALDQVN

Cc1ccccc1O
inactive: [1] | [2] | [3] | [4] | [5] | [6] | [7] | [8] | [9] | [10] | [11] | [12] | [13] | [14] | [15] | [16] | [17] | [18]

Cc1cccc(C)c1N
inactive: [1] | [2] | [3] | [19] | [5] | [7] | [8] | [9] | [10] | [11] | [20] | [12] | [13] | [14] | [15] | [16] | [17] | [18]
active: [4] 0.364 µM

C1CC2OC2CC1C1CO1 (stereo unspecified)
inactive: [1] | [2] | [3] | [19] | [4] | [5] | [7] | [8] | [9] | [10] | [11] | [20] | [12] | [13] | [14] | [15] | [16] | [17] | [18]
